From the supplement of paper PMC6555819 come the findings set out here.

Experiment in all cases: PBM binding z-score (relative to random genomic background probes); higher = stronger binding; sequences stand for … in GC…GCGATTGACAGCGTAGAATGAAGG
In assay [1] the test system is FXR:RXRa (NR concentration 270 nM, RXRa partner concentration 90 nM). An outline of the steps: (§1)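 Each nuclear receptor dimer, without ligand, was incubated for 1 h on custom Agilent 4×180K protein-binding microarrays. Binding was detected with antibodies against each partner (one per run), and scanned fluorescence was regression-normalized. The binding z-scores are referenced to random human genomic background probes.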

The subject of assay [2] is LXRa:RXRa (NR concentration 270 nM, RXRa partner concentration 90 nM). The gist of the method: as §1
Assay [3] deals with LXRa homodimer (NR concentration 270 nM). An outline of the steps:
as §1

Assay [4] relates to LXRb:RXRa (NR concentration 270 nM, RXRa partner concentration 90 nM). The gist of the method:
as §1

Assay [5] has as its system LXRb homodimer (NR concentration 270 nM). An outline of the steps: as §1
Assay [6] deals with PPARa:RXRa (NR concentration 270 nM, RXRa partner concentration 90 nM). The gist of the method:
as §1

Assay [7] relates to PPARg:RXRa (NR concentration 180 nM, RXRa partner concentration 90 nM). An outline of the steps: as §1
The subject of assay [8] is PPARg:RXRa 270nM:90nM, anti-RXR (NR concentration 270 nM, RXRa partner concentration 90 nM). An outline of the steps: as §1
The test system of assay [9] is PPARg:RXRa 30nM:10nM, anti-RXR (NR concentration 30 nM, RXRa partner concentration 10 nM). The gist of the method:
as §1

Assay [10] has as its system PPARg:RXRa 90nM:30nM, anti-RXR (NR concentration 90 nM, RXRa partner concentration 30 nM). An outline of the steps: as §1
Assay [11] has as its system PPARg:RXRa DBDmut IVT, anti-RXR (DBD mutation: RXRa K156A/R161A, NR concentration 270 nM, RXRa partner concentration 90 nM). An outline of the steps: as §1
In assay [12] the test system is PPARg:RXRa IVT, anti-PPARg (NR concentration 270 nM, RXRa partner concentration 90 nM). The gist of the method: as §1
Assay [13] relates to PPARg DBDmut:RXRa IVT, anti-PPARg (DBD mutation: PPARg1 K132A/R137A, NR concentration 270 nM, RXRa partner concentration 90 nM). An outline of the steps: as §1
The subject of assay [14] is PPARg DBDmut IVT, anti-PPARg (DBD mutation: PPARg1 K132A/R137A, NR concentration 270 nM). An outline of the steps: as §1
Assay [15] deals with PPARg homodimer (NR concentration 180 nM). An outline of the steps:
as §1

The test system of assay [16] is PXR:RXRa (NR concentration 270 nM, RXRa partner concentration 90 nM). The gist of the method: as §1
The test system of assay [17] is PXR homodimer (NR concentration 270 nM). The gist of the method:
as §1

Assay [18] relates to RARa:RXR (NR concentration 270 nM, RXRa partner concentration 90 nM). An outline of the steps: as §1
The test system of assay [19] is RARa homodimer (NR concentration 270 nM). The gist of the method: as §1
The subject of assay [20] is RARb:RXRa (NR concentration 270 nM, RXRa partner concentration 90 nM). An outline of the steps: as §1

With CCAGACAGGTGAGAAGGTAACCCAGCCTCGATTA, the PBM binding z-score in assay [1] was 0.179; in [2], 0.277; in assay [3], -0.0873; in assay [4], 0.148; in assay [5], 0.023; in assay [6], 0.739. Moreover, the PBM binding z-score in assay [7] is 0.689; in assay [8], 0.473; in assay [9] it was -0.12; in assay [10] it was 0.118; in assay [11] it was 1.18; in assay [12], 0.79. Further, the PBM binding z-score was -0.0117 in assay [13]; -0.618 in assay [14]; 0.918 in assay [15]; -0.0868 in assay [16]; 0.187 in assay [17]; 0.417 in assay [18]. In addition, the results for the PBM binding z-score in assay [19] and in assay [20] were 0.439 and 0.682, respectively.

With TCTTGCAGATCAAGCAGGTTAAGAAAGCCTGAGT, the PBM binding z-score in [1] was -0.529; in assay [2] it was 0.00259; in assay [3] it was -0.304; in assay [4], 0.157; in assay [5], -0.667; in [6], 0.293. Also, the PBM binding z-score in assay [7] was -0.508; in [8], 0.302; in [9], 1.76; in assay [10], 1.14; in assay [11], 0.549; in assay [12], -0.312. Also, the PBM binding z-score in [13] is -0.516; in [14], -0.801; in assay [15], -0.945; in [16], 0.199; in [17] it was -0.285; in assay [18], 0.324. For the same sequence, the PBM binding z-score in assay [19] is -1.11; in [20] it was -0.136.

Consider ATCTGTAGGTTACATCCGGGTCATTCAGGCTATG, for which the PBM binding z-score stood at 1.94 in assay [1]; 4.67 in [2]; 1.97 in assay [3]; 2.81 in assay [4]; 1.35 in [5]; 3.22 in assay [6]. Besides, the PBM binding z-score in [7] turned out to be 1.98; in [8], 2.56; in [9], 0.963; in [10], 1.83; in assay [11] it was 3.84; in [12], 4.04. Besides, the PBM binding z-score in assay [13] was 1.35; in assay [14], 1.89; in assay [15], 1.96; in assay [16] it was 3.52; in [17] it was 1.9; in assay [18], 3.18. Moreover, the PBM binding z-score in [19] was 0.982; in [20], 2.34.

For CTCGAAAGGTTGGTTGAGGTGAGTATACGGATAA, the PBM binding z-score is 1.15 in assay [1]; 0.487 in [2]; -0.0312 in [3]; 0.38 in assay [4]; -0.269 in assay [5]; 0.843 in [6]. In addition, the PBM binding z-score was -0.0296 in assay [7]; 0.107 in [8]; 0.0087 in [9]; 0.291 in assay [10]; -0.057 in [11]; 0.667 in [12]. Moreover, the PBM binding z-score in assay [13] was -0.538; in [14], -0.309; in [15] it was 0.774; in assay [16], 1.11; in [17], 0.376; in assay [18] it was 1.09. For the same sequence, the PBM binding z-score in assay [19] was 0.368; in assay [20], 1.17.

Take CCGACTGGGGCAAAGGATACCATACTCAGTACGA: the PBM binding z-score in assay [1] was -0.424; in assay [2] it was -0.501; in [3], -0.0956; in [4], -0.347; in [5], -1.05; in assay [6], 1.32. For the same sequence, the PBM binding z-score in [7] worked out at 4.4; in assay [8] it was 5.19; in [9], 3.28; in [10], 5.31; in assay [11] it was 3.85; in [12] it was 3.35. In addition, the PBM binding z-score in assay [13] was -0.00815; in assay [14] it was -0.219; in assay [15], 0.339; in assay [16], -0.407; in [17], -0.363; in assay [18], -0.246. Also, the PBM binding z-score is -0.215 in [19] and 0.425 in assay [20].

GGAACGAGGGCACTCGAGTTGATAGCATGGCGAT: the PBM binding z-score is 0.375 in assay [1]; 2.3 in assay [2]; -0.535 in [3]; -0.145 in [4]; -0.549 in [5]; 1.4 in assay [6]. Moreover, the PBM binding z-score is 1.27 in assay [7]; 0.984 in assay [8]; -0.139 in assay [9]; 0.362 in assay [10]; 4.02 in assay [11]; 3.11 in [12]. Moreover, the PBM binding z-score in [13] was 0.411; in assay [14], -0.728; in [15], -0.479; in [16], 2.52; in assay [17] it was -0.193; in assay [18], 0.513. In addition, the PBM binding z-score in assay [19] is -0.815; in assay [20] it was 1.93.
